Molecules are shown by their SMILES. Unmarked numbers belong to inactive results. Activity calls are given as the source filed them. Calls follow the shape of the dose curve; as a rule, active = well fitted curve in the direction sought with a large enough effect; inactive = no such curve, though single readings can be large or run the other way.

The test is described as follows: Retest of LOPAC molecules that induce DNA re-replication in MCF 10A normal breast cells. Conditions: MCF 10A DNA re-replication, Hoechst nuclear intensity, 48 h; series mostly up to 45.1 µM; activity change, positive = re-replication: at the top concentration. The text has this:
NIH Molecular Libraries Probe Production Network [MLPCN] NIH Chemical Genomics Center [NCGC] MLPCN Grant: Fast Track K99 CA136555 Assay Provider: Melvin DePamphilis, NICHD, NIH Assay Overview Eukaryotic cells normally restrict genome duplication to once per cell division. When this process is aberrant, DNA re-replication occurs when cells reinitiate DNA replication before the first round of replication is complete. DNA re-replication induces the DNA damage response, arrests cell proliferation, and triggers apoptosis. The cell cycle components cyclin A, Cdt-1, Cdc6 and geminin are critical regulators of this process and their misregulation results in DNA re-replication in normal and cancer cells. To identify compounds that induce re-replication in normal cells, an image-based assay was used to measure DNA content of nuclei, as detected by the fluorescent DNA binding dye, Hoechst. Cell nuclei were imaged by a fluorescence scanning plate imager and compounds that induce DNA re-replication were identified by the increase of nuclei with elevated fluorescence intensity.
Assay Protocol Summary For screening, 250 cells in 5 uL/well were dispensed into black clear 1536-well plates (Aurora) using a solenoid-based dispenser. Following transfer of 23 nL compound or DMSO vehicle by a pin tool, the plates were incubated 48 hr at 37 C and 5% CO2. After addition of 1 uL/well Hoescht stain, the plates were incubated 40 min at 37 C, 5% CO2 and total intensity of fluorescent objects (nuclei) were enumerated by an Acumen Explorer Ex3 (TTP LabTech) fluorescence scanning plate imager (405 nm excitation, 500-530 nm emission). Keywords: NIH Roadmap, MLPCN, MLI, MLSMR, qHTS, NCGC, DNA replication, cancer
Consider `C=C(C)[C@H]1Cc2c(ccc3c2O[C@@H]2COc4cc(OC)c(OC)cc4[C@@H]2C3=O)O1`, for which the Potency is 755 nM (active).
`CC(C)NP(=O)(NC(C)C)OP(=O)(NC(C)C)NC(C)C`: the “activity change, positive = re-replication” value is -24.6%.
Turning to `COc1cc2c(c(OC)c1OC)-c1ccc(OC)c(=O)cc1[C@@H](NC(C)=O)CC2`, the “activity change, positive = re-replication” value is -77.2%.

(Values after PubChem BioAssay AID493166 (National Center for Advancing Translational Sciences (NCATS), 2011).)
